Compounds with a hit are over-represented: about 2.1% of the library has one in this group of screens.
LDHA inh = LDHA (human) enzyme inhibition; P00338; purified LDHA, NADH/diaphorase-resazurin fluorescence; hits give low values; activity change, % (values are at about 110 or 230 µM); actives 0.15% (n = 480,000); AID 1347041; in the data active = activity change below about -30%; inconclusive = mostly about -25% to -30%;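 note: plate controls were DMSO wells for no effect and wells without enzyme for full effect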
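Human LDH5 at 2 nM final in Tris HCl pH 7.4 with 0.06 mM NADH and 0.2 mM pyruvate, reacted 5 minutes at room temperature. Remaining NADH coupled via diaphorase/resazurin; resorufin fluorescence read at 0 and 20 minutes, normalized to enzyme-free and DMSO wells.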
D2 PAM-1 = positively modulates the human D2 dopamine receptor allosterically | P14416 | HEK293 T-REx D2, calcium flux, EC20 dopamine potentiation | potentiation, % at 10 µM | actives 0.34% (n = 340,000);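 active = potentiation over 3 SD above the plate norm, cut at about 30% in these data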; note: 0% is about no effect
Target sequence (P14416 whole entry, looked up): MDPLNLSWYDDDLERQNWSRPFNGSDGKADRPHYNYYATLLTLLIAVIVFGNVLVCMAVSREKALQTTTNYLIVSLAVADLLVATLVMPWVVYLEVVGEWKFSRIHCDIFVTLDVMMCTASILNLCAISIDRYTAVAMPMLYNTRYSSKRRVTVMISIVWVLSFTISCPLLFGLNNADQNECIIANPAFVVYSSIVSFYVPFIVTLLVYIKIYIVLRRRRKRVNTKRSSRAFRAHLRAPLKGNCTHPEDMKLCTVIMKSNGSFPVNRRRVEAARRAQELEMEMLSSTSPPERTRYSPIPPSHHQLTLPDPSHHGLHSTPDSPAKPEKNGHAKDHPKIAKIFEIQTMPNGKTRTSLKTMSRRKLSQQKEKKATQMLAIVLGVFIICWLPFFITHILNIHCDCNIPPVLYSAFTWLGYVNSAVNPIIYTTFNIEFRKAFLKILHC
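Calcium flux readout, no-wash dye, 1 read/s. Inducible HEK293 Trex D2 line, overnight 30 C. Compound alone 180 s (agonist flags), then EC20 dopamine, another 180 s to score potentiation.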
D2 ag-1 = D2 dopamine receptor (human) agonism; P14416; HEK293 T-REx D2 cells, calcium flux agonist mode; activation, % at 2 µM; actives 0.53% (n = 340,000); AID 485358;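 active = activation over 3 SD above normal in the single-dose calcium agonist read, cut at about 30% in these data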; note: 0% is about no effect
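Tetracycline-induced HEK293 Trex cells with D2 receptor force-coupled to calcium signaling, plated overnight at 30 C and loaded with no-wash calcium dye. Calcium flux read kinetically for 180 s after compound addition; responses flag agonists.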
D2 PAM-2 = potentiates the human D2 dopamine receptor allosterically; P14416; DiscoveRx D2 beta-arrestin cells, luminescence, 90 min; 100% = 57 uM dopamine signal; potentiation, % (no concentration beside the values); actives 0.23% (n = 360,000); AID 624464; in the data active = potentiation above about 50%; inconclusive = mostly about 30% to 49%
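PathHunter beta-arrestin assay in DiscoveRx D2 cells. Compounds were added with an EC20 of dopamine (50 nM final) for 90 min at 37 deg C. Luminescence was read 1 h after detection reagent, with 57 uM dopamine as the EC100 control.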
D2 ag-2 = agonists of human D2 dopamine receptor (beta-arrestin); P14416; DiscoveRx PathHunter D2 beta-arrestin, luminescence, 90 min; 100% = 57 uM dopamine signal; activation, % (no concentration beside the values); actives 0.084% (n = 360,000); in the data active = activation above about 40%; inconclusive = between about 15% and that limit
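DiscoveRx PathHunter D2 beta-arrestin cells (2,100/well) attached overnight, then compound-stimulated 90 min at 37 C in HBSS/10 mM HEPES/0.1% Tween-20 buffer; beta-galactosidase complementation read by luminescence after 1 h at ambient temperature. Dopamine 57 uM final (EC100) as control.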
D2 antagonist = antagonists of human D2 dopamine receptor. HEK293 TREx D2 cells, calcium flux, dopamine EC80. inhibition, % at 10 µM. actives 2% (n = 340,000); in the data active = inhibition above about 30%; inactive = below that, where a call was filed; note: 0% is about no effect
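Antagonism is scored as inhibition of an EC80 dopamine-evoked calcium signal in a force-coupled, tetracycline-inducible HEK293 T-REx D2 line, with compound present 180 s before agonist.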
* marks the source's active call; other numbers are inactive results; ? = inconclusive; · = no result given.

SMILES | LDHA inh | D2 PAM-1 | D2 ag-1 | D2 PAM-2 | D2 ag-2 | D2 antagonist
O=C(NCCc1ccccc1)c1ccc(-c2ccccc2Cl)o1 | -5 | -18 | -1 | -97 | 1 | 30*
O=C(CSc1nc(-c2ccccc2)cs1)Nc1ccc(OC(F)F)cc1 | 1 | · | · | · | · | ·
O=CN1CCN(C(C(=O)O)c2cn(Cc3ccccc3)c3ccc(C(=O)O)cc23)CC1 (stereo not given) | 1 | · | · | · | · | ·
COc1ccc(/C=C(/CCCC(=O)O)c2nc3ccccc3s2)cc1C | 11 | · | · | · | · | ·
O=C(COC(=O)C1CCN(c2ccc(C(F)(F)F)cn2)CC1)NCc1cccc(Cl)c1 | 1 | 4 | 2 | -30 | -7 | 34*
CCOC(=O)Cc1ccc2sc(-c3ccccc3)nc2c1 | 0 | 5 | -1 | -6 | 2 | 32*
Cc1cc(C)c2nc(Nc3nc(C(C)C)cc(=O)[nH]3)nc(C)c2c1 | -32* | · | · | · | · | ·
COc1cc(N)c(Cl)cc1C(=O)OCC(=O)N1CCCC1 | -9 | -12 | 1 | -9 | -13 | 32*
COc1ccc(OC)c(CN2CCCC(C(=O)c3ccccc3SC)C2)c1 (stereo not given) | -4 | -18 | 0 | -20 | -4 | 51*
CC(C)=CC1C(C(=O)Nc2cccc(OC(F)F)c2C)C1(C)C (stereo not given) | 2 | · | · | · | · | ·
COc1ccccc1/C=C/CN1CCCC(CCC(=O)NCc2ccc(F)c(F)c2)C1 (stereo not given) | 1 | -20 | 0 | -11 | 1 | 33*
COc1ccc(N(Cc2cc3ccccc3[nH]c2=O)S(=O)(=O)c2ccc(OC)cc2)cc1 | -4 | -24 | -2 | -44 | -2 | 9
Cc1ccc(CNC(=O)CCn2cc(-c3ccc(F)cc3)nc2-c2ccncc2)cc1 | 2 | -13 | -1 | -16 | -3 | -7
Cc1cc(C(=O)NC2CCCCC2)c2cc(F)ccc2n1 | -9 | -1 | 1 | 26 | 2 | 31*
CCOC(=O)c1ccc(NC(=O)N2CCN(Cc3ccccc3)CC2)cc1 | -11 | 0 | -1 | -8 | 8 | 44*
CSCCC(NC(=O)c1ccccc1)C(=O)Nc1ccncc1 (stereo not given) | -2 | -7 | 0 | -1 | 3 | -33
CCOc1cc(C(=O)NN2CCOCC2)cc(OCC)c1OCC | -1 | 1 | 0 | 0 | -2 | 36*
CC(=O)Nc1sc(N/N=C\c2ccc(O)cc2)nc1-c1cccs1 | -3 | 13 | -1 | 14 | 7 | -17
COc1cccc(NC(=S)N(CCCN2CCCC(C)C2)Cc2cccs2)c1 (stereo not given) | -2 | -28 | 3 | -15 | 1 | 59*
CC1CCN(c2oc(-c3ccccc3Cl)nc2C#N)CC1 | 2 | -13 | 1 | -10 | -2 | 9
CCN(CC)S(=O)(=O)c1ccc(C(=O)OCCN2C(=O)c3cccc4c(N5CCOCC5)ccc(c34)C2=O)cc1 | -10 | 5 | 4 | -3 | -5 | 6
Cc1ccc(-c2nc3ccc([N+](=O)[O-])cc3[nH]2)cc1 | -3 | 0 | 0 | -1 | 0 | 45*
O=C(NCc1ccccc1)c1ccc([N+](=O)[O-])cc1 | -4 | · | · | -5 | 6 | ·
CN(C)CCCCOc1ccccc1-c1ccccc1 | -8 | -28 | 4 | -21 | -1 | 71*
O=C(Cn1nc(-c2ccccc2)ccc1=O)NCCN1CCN(c2cccc(Cl)c2)CC1 | 3 | -19 | 0 | -14 | -1 | 64*
SMILES | LDHA inh | D2 PAM-1 | D2 ag-1 | D2 PAM-2 | D2 ag-2 | D2 antagonist
Cc1ccccc1S(=O)(=O)N(CC(O)CN1CCCCC1)c1ccccc1 (stereo not given) | -4 | -17 | 1 | -12 | -1 | 54*
Cc1cc(C)n(CCOc2nonc2N)n1 | 9 | -7 | 1 | 6 | 0 | 34*
OC(COc1ccc(Cl)cc1Cl)CN1CCc2ccccc2C1 (stereo not given) | 0 | -24 | 1 | -31 | 0 | -26
COc1ccc(C2(c3ccc(OC)cc3)C=Cc3c(c(O)cc4ccccc34)O2)cc1 | 5 | · | · | · | · | ·
Cc1ccc(Nc2nc(CN3CCN(S(=O)(=O)c4ccc(F)c(F)c4)CC3)cs2)cc1 | -1 | · | · | · | · | ·
Nc1c(C(=O)Nc2ccccc2)nnn1-c1ccc2c(c1)OCCO2 | -8 | 23 | 0 | -2 | 0 | -15
Cc1ccc(C(=O)Oc2oc(-c3ccccc3)nc2C=Nc2ccc(N(C)C)cc2)cc1 | 3 | 39* | -2 | -18 | -1 | -8
Nc1ccc(N(CCO)CCO)cc1 | 22 | 5 | 3 | 64* | ? | 12
COc1cc(C(=O)Oc2c(OC)cccc2OC)ccc1OC(F)F | 8 | · | · | · | · | ·
OCCN1CCN(CCCN2c3ccccc3Sc3ccc(C(F)(F)F)cc32)CC1 | -1 | · | · | · | · | 60*
CCc1ccccc1-n1nnnc1SCC(=O)Nc1ccc2nccnc2c1 | 6 | · | · | · | · | ·
O=C(CSc1ncccn1)N/N=C/c1cccc(OC2CSC2)c1 | -1 | 2 | -2 | 1 | -4 | 36*
Cc1ccc(-c2c[n+](Cc3ccc(Cl)cc3)c3n2CCC3)cc1 | -11 | -27 | -1 | -18 | -6 | -13
Cc1ccc2c(C)c(C(=O)Nc3nc(-c4ccc(C)s4)ns3)oc2c1 | -33* | · | · | · | · | ·
Cc1ccc(-c2noc(CSc3nnc4ccccn34)n2)cc1F | -8 | · | · | · | · | ·
Cc1[nH]c2ccc(Cl)cc2c1CCN(Cc1cccs1)C(=S)NC(C)(C)C | 13 | · | · | · | · | ·
CCc1ccc(C(=O)c2sc(Nc3ccc(OC)cc3)c(C(N)=O)c2N)cc1 | -18 | · | · | · | · | ·
CCOC(=O)N1CCN(C(=O)CSc2nnc(Cc3ccccc3)o2)CC1 | 1 | 31* | 1 | 3 | -2 | -1
N/C(=N\OC(=O)c1cccc([N+](=O)[O-])c1)c1ccccn1 | -4 | -1 | 0 | 22 | ? | 8
O=C(Oc1cccc(C(=S)N2CCOCC2)c1)c1cc([N+](=O)[O-])cc([N+](=O)[O-])c1 | 4 | -1 | 0 | 25 | 41* | 3
Cc1ccc(C)c(Oc2coc3cc(OC(=O)c4ccco4)ccc3c2=O)c1 | 5 | · | · | · | · | ·
O=C(c1ccccc1Cl)[C@@H]1[C@@H]2CCCN2[C@]2(C(=O)Nc3ccccc32)[C@@]12C(=O)Nc1ccccc12 | -17 | · | · | · | · | ·
CCCOC(=O)Nc1nnc(CCC)s1 | -5 | -15 | 1 | -8 | -2 | 44*
Cc1c(NC(=O)c2ccc(Br)o2)c(=O)n(-c2ccccc2)n1C | -3 | 31* | -1 | -2 | -3 | -5
CCOC(=O)COc1ccc2c(=O)c(Oc3ccccc3OC)coc2c1 | -12 | · | · | · | · | ·
COc1cc2c(cc1OC)-c1cc(Nc3ccc4c(c3)OCCO4)nc(=O)n1CC2 | 10 | 57* | -1 | 2 | 0 | -3

Screening data from PubChem BioAssay.
